In test [1] the test system is Zika virus NS2B-NS3 protease (unlinked complex). Nature of the test: Primary screen GU Rhodamine qHTS for Zika virus inhibitors: Unlinked NS2B-NS3 protease assay (AID 1347159). Note: nearly all actives have a fitted effect of over 60% in size. The conditions noted are these: Recombinant ZIKV NS2B-NS3 protease, Rhodamine110 substrate fluorescence; series mostly up to 107 µM. The method, boiled down:
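Unlinked NS2B/NS3, 25 nM; Rhod110 peptide, 1.5 microM; compounds, up to 114 microM. Reaction run 15 min at RT in 10 mM Tris-HCl pH 8.0, 0.01% Tween 20; kinetic fluorescence change fitted with a 4-parameter Hill model.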
A general note: In qHTS, concentration-response curves come from the screen itself.

The test system of test [2] is Zika virus NS2B-NS3 protease (linked construct). Nature of the test: Primary screen NINDS Rhodamine qHTS for Zika virus inhibitors (AID 1347160). Note: nearly all actives have a fitted effect of over 55% in size. The conditions noted are these: purified NS2B-NS3 protease, Rhodamine110 substrate fluorescence; series mostly up to 57.1 µM. A digest of the protocol:
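Single-chain NS2B-NS3 protease, 25 nM, pH 8.0; compounds preincubated 15 min. Activity: Rhodamine110 release from 1.5 microM substrate over 15 min, room temperature, data fitted to 4-parameter Hill.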

SMILES strings stand for the structures. Inconclusive results are not listed. A number with no mark means an inactive call. Calls of active or inactive are those of the source. Calls come from the whole dose curve; as a rule, active = well fitted inhibition curve with a large enough effect; inconclusive = small, poorly fitted or top-dose-only effect; inactive = no such curve, though single readings can be large or run the other way.
% is set by controls: 0 for no effect and ±100 for the full control effect.

Turning to `C/C=C(\C)C(=O)O[C@H]1[C@@H](O[C@]2(COC(=O)CC(C)C)O[C@H](COC(=O)C(C)CC)[C@@H](OC(C)=O)[C@@H]2O)O[C@H](COC(C)=O)[C@@H](O)[C@@H]1O` (some centres undefined), the Potency entry in test [1] and in test [2] was “inactive” throughout.
With `CC(C)(O)C1CCC(C)(C2CCC3(C)C4CCC5C(C)(C(=O)OC6OC(CO)C(O)C(O)C6O)C(O)CC(O)C56CC46CCC23C)O1` (centres undefined), the Potency entry in test [1] and in test [2] was “inactive” in each case.
On to `C[C@H](C/C=C/C(C)(C)O)[C@H]1CC[C@@]2(C)[C@@H]3[C@@H](O[C@@H]4O[C@H](CO)[C@@H](O)[C@H](O)[C@H]4O)C=C4C(CC[C@H](O)C4(C)C)[C@]3(C=O)CC[C@]12C` (some centres undefined), for which the Potency result in test [1] and in test [2] was “inactive” in each case.
For `Cc1nc(C)c(-c2ccc(C3CCC(CC(=O)O)CC3)cc2)nc1C(N)=O` (centres undefined), the Potency entry in test [1] and in test [2] was “inactive” in each case.
Turning to `NC(=O)[C@H]1CCS[C@@H]2C[C@]3(CCCN3C(=O)Cc3ccc(NC(=O)COc4ccc(Cl)cc4Cl)cc3)C(=O)N12`, the Potency result in test [1] and in test [2] was “inactive” in each case.
Turning to `CC1=C(C(=O)O)/C(=C\CO[C@@H]2O[C@H](CO)[C@@H](O)[C@H](O)[C@H]2O)C(OC(=O)/C=C\c2ccc(O)cc2)C1` (some centres undefined), the Potency result in test [1] and in test [2] was “inactive” throughout.
On to `CNC(=O)c1ccccc1Nc1cc(Nc2ccc(N3CCOCC3)cc2OC)ncc1C(F)(F)F`, for which the Potency result in test [1] and in test [2] was “inactive” in each case.
Turning to `C[C@@H]1CC[C@]2(C(=O)O[C@@H]3O[C@H](CO)[C@@H](O)[C@H](O)[C@H]3O)CC[C@]3(C)C(=CCC4[C@@]5(C)C[C@@H](O)[C@H](O)[C@@](C)(C(=O)O[C@H]6[C@H](O)C[C@@]7(C)C(CC[C@]8(C)C7CC=C7[C@H]9[C@](C(=O)O[C@@H]%10O[C@H](CO)[C@@H](O)[C@H](O)[C@H]%10O)(CC[C@@H](C)[C@@]9(C)O)CC[C@]78C)[C@@]6(CO)C(=O)O)C5CC[C@]43C)[C@@H]2[C@]1(C)O` (some centres undefined), the activity change, negative = inhibition in test [1] is -16.4% [at 19.1 µM]; in test [2], -25.7% [at 10.7 µM].
`CC(C)(C)NC(=O)[C@@H](c1cccnc1)N(C(=O)c1ccco1)c1ccc(C(C)(C)C)cc1`: the Potency entry in test [1] and in test [2] was “inactive” in each case.
Consider `Cc1ccc(C(=O)N(CCCN)C(c2oc3cc(Cl)ccc3c(=O)c2Cc2ccccc2)C(C)C)cc1` (centres undefined), for which the Potency entry in test [1] and in test [2] was “inactive” throughout.
Regarding `C[C@@H]1O[C@@H](O[C@H]2[C@@H](OC(=O)[C@]34CCC(C)(C)CC3C3=CCC5[C@@]6(C)C[C@H](O)[C@H](O[C@@H]7O[C@H](C(=O)O)[C@@H](O)[C@H](O)[C@H]7O)[C@@](C)(C(=O)O)C6CC[C@@]5(C)[C@]3(C)CC4)OC[C@H](O)[C@@H]2O)[C@H](O)[C@H](O)[C@H]1O[C@@H]1OC[C@@H](O)[C@H](O)[C@H]1O` (some centres undefined), the Potency result in test [1] and in test [2] was “inactive” each time.
For the molecule `CC1(C(=O)O)CCCC2(C)C3=CCC4CC3(CCC12)CC4CO` (centres undefined), the Potency result in test [1] and in test [2] was “inactive” in each case.
As to `CC1CCC2(C(=O)O)CCC3(C)C(=CCC4C5(C)CCC(OC(=O)/C=C/c6ccccc6)C(C)(C)C5CCC43C)C2C1C` (centres undefined), the Potency result in test [1] and in test [2] was “inactive” in each case.
Turning to `O=C(COc1cccc2c(=O)[nH]ccc12)c1ccccc1`, the Potency result in test [1] and in test [2] was “inactive” in each case.
Regarding `CC(Oc1ccc2[nH]nc(/C=C/c3cnn(CCO)c3)c2c1)c1c(Cl)cncc1Cl` (centres undefined), the Potency entry in test [1] and in test [2] was “inactive” throughout.
With `CC(C)=CCC/C(C)=C/CC/C(C)=C/COC1OC(COC2OCC(OC3OCC(O)C(O)C3O)C(O)C2O)C(O)C(OC2OC(C)C(OC3OC(C)C(OC4OCC(OC5OC(C)C(O)C(O)C5O)C(O)C4O)C(O)C3O)C(O)C2O)C1O` (centres undefined), the activity change, negative = inhibition was 15.4% [at 19.1 µM] in test [1] and -0.102% [at 10.7 µM] in test [2].
As to `CCCOc1ccc(-c2nc(OC)c3ccccc3n2)cc1`, the Potency entry in test [1] and in test [2] was “inactive” throughout.
As to `C/C=C/c1cc(OC)c2c(c1)[C@@H](C)[C@@H](c1ccc(O)c(OC)c1)O2`, the Potency entry in test [1] and in test [2] was “inactive” each time.
As to `COc1cc2nc(N3CCC(N4CCCCC4)CC3)nc(NC3CCCCCC3)c2cc1OC`, the Potency entry in test [1] and in test [2] was “inactive” each time.
As for `COc1cc(C)c(C(=O)O[C@H]2[C@@H](OC(C)=O)[C@H](n3ccc(=O)[nH]c3=O)O[C@@H]2CO)c(OC)c1`, the Potency entry in test [1] and in test [2] was “inactive” each time.
`COC(=O)C1=C2Nc3ccccc3C23CCN2CCCC(C(C)O)(C1)C23` (centres undefined): the Potency result in test [1] and in test [2] was “inactive” each time.
For `CC1(C)CC[C@]2(C(=O)O[C@@H]3O[C@H](CO[C@@H]4O[C@H](CO)[C@@H](O)[C@H](O)[C@H]4O[C@@H]4O[C@H](CO)[C@@H](O)[C@H](O)[C@H]4O)[C@@H](O)[C@H](O[C@@H]4O[C@H](CO)[C@@H](O)[C@H](O)[C@H]4O)[C@H]3O)CC[C@]3(C)C(=CCC4[C@@]5(C)CC[C@@H](O)[C@@](C)(C(=O)O[C@@H]6O[C@H](CO)[C@@H](O)[C@H](O)[C@H]6O)C5CC[C@]43C)[C@@H]2C1` (some centres undefined), the activity change, negative = inhibition in test [1] was 14.6% [at 19.1 µM]. For the same molecule, the outcome in test [2] was “inactive [at 10.7 µM]”.
Take `CC(=O)O[C@@H]1[C@@H](O)[C@H](C)O[C@@H](O[C@H]2[C@@H]3C=CO[C@@H](O[C@@H]4O[C@H](CO)[C@@H](O)[C@H](O)[C@H]4O)[C@@H]3[C@@]3(CO)O[C@@H]23)[C@@H]1OC(=O)/C=C/c1ccccc1`: the Potency entry in test [1] and in test [2] was “inactive” in each case.
Take `COC(=O)C1=CO[C@@H](O)C2C(CO)=CCC12` (some centres undefined): the Potency entry in test [1] and in test [2] was “inactive” each time.
On to `O=C(NCc1ccccn1)Nc1nnc(-c2ccco2)o1`, for which the Potency result in test [1] and in test [2] was “inactive” each time.
As to `CC(=O)C1=CCC2C3CCC4CC(O[C@@H]5O[C@H](CO)[C@@H](O[C@@H]6O[C@@H](C)[C@H](O)[C@@H](O)[C@H]6O)[C@H](O)[C@H]5O[C@@H]5O[C@H](CO)[C@@H](O)[C@H](O)[C@H]5O)CCC4(C)C3CCC12C` (some centres undefined), the Potency entry in test [1] and in test [2] was “inactive” in each case.
`CC(=O)N[C@H]1[C@H](O[C@H]2CC[C@@]3(C)C(CC[C@]4(C)C3CC=C3[C@@H]5CC(C)(C)CC[C@]5(C(=O)OC5OCC(O)C(O)C5O)CC[C@]34C)C2(C)C)O[C@H](COC2OC(C)C(O)C(OC3OC(C)C(O)C(O)C3O)C2O)[C@@H](O)[C@@H]1O` (some centres undefined): the Potency entry in test [1] and in test [2] was “inactive” each time.
